# Measured values published in PubChem BioAssay (Tox21).
# Several values for one entry are separate records, joined by “and”; a condition that tells them apart may be missing. Equal entries are not always repeated. Records with an inconclusive call do not appear. A call without a number means that no potency is given here. Activity calls are given as the source filed them. Calls come from the whole dose curve; as a rule, active = well fitted cell-killing curve with a large enough effect in the repeat runs; inconclusive = weak or mixed curves; inactive = no such curve, though single readings can be large or run the other way.
# Assay: qHTS assay to identify small molecule antagonists of the androgen receptor (AR) signaling pathway - cell viability counter screen (AID 743033; note: nearly all actives have a fitted effect of over 45% in size)
# Details: AR-bla HEK293 viability, CellTiter-Glo luminescence, 16 h; series mostly up to 58.5 µM
# Text: National Center for Advancing Translational Sciences [NCATS]
# NIH Chemical Genomics Center [NCGC]
# U.S. Environmental Protection Agency [EPA]
# National Institutes of Environmental Health Sciences [NIEHS]
# National Toxicology Program [NTP]
# U.S. Food and Drug Administration [FDA]
# Androgen receptor (AR), a nuclear hormone receptor, plays a critical role in AR-dependent prostate cancer and other androgen related diseases. Endocrine disrupting chemicals (EDCs) and their interactions with steroid hormone receptors like AR may cause disruption of normal endocrine function as well as interfere with metabolic homeostasis, reproduction, developmental and behavioral functions. To identify the compounds that inhibit AR signaling, GeneBLAzer AR-UAS-bla-GripTite cell line (Invitrogen, Carlsbad, CA, USA) containing a beta-lactamase reporter gene under control of an Upstream Activator Sequence (UAS) stably integrated into HEK293 cells was used to screen the Tox21 10K compound library. The cytotoxicity of the Tox21 compound library against the AR-bla cell line was tested in parallel by measuring the cell viability using CellTiter-Glo assay in the same wells.
# Tox21 Assay Protocol Summary:
# AR-bla cells were dispensed at 2,000 cells/5 uL of assay medium per well into black wall/clear-bottom 1536-well plates using a Multidrop Combi (ThermoFisher Scientific, Waltham, MA) dispenser. After the assay plates were incubated at a 37C and 5% CO2 for 4 hr, 23 nL of compounds dissolved in DMSO, positive controls or DMSO only was transferred to the assay plate by a Pintool station (Kalypsys, San Diego, CA), followed by addition of 1 uL of agonist (R1881) in culture medium using a Bioraptr Flying Reagent Dispenser (FRD) workstation (Beckman Coulter, Indianapolis, IN, USA). The plates were incubated at a 37C and 5% CO2 for 16 h. After 1 uL of LiveBLAzerTM B/G FRET substrate was added using a Bioraptr FRD, the plates were incubated at room temperature for 2 h and fluorescence intensity was measured by an Envision plate reader (PerkinElmer, Shelton, CT). For cell viability readout that measures cytotoxicity, 4 ul/well of CellTiter-Glo reagent was added into the assay plates using a Bioraptr FRD. After 30 min incubation at room temperature, the luminescence intensity in the plates was measured using a ViewLux (PerkinElmer) plate reader.
# Potency is the fitted concentration of half-maximal effect.
row,Structure (SMILES),Potency
1,C[C@]12CC[C@H]3[C@@H](CCC4=CC(=O)CC[C@@]43C)[C@@H]1CC[C@@H]2O,inactive
2,CCCCCCCCCCCCCCC(Br)C(=O)O (stereo not given),inactive
3,N#CSCSC#N,22.4 µM (active) and 24.3 µM (active)
4,C1CCC2CCCCC2C1 (stereo not given),inactive
5,O=C(O)c1cc[c]([Hg][Cl])cc1,54.9 µM (active)
6,CC1(C)C(/C=C(\Cl)C(F)(F)F)C1C(=O)OC(C#N)c1cccc(Oc2ccccc2)c1 (stereo not given),inactive
7,COc1cccc(C(=O)CCN[C@@H](C)[C@H](O)c2ccccc2)c1,inactive
8,CCN,inactive
9,NNC(=O)c1ccccc1,inactive
10,O=[N+]([O-])c1cc(C(F)(F)F)c(Cl)c([N+](=O)[O-])c1Cl,21.9 µM (active)
11,[Cl][Sb]([Cl])[Cl],inactive
12,Clc1ccc(CO/N=C(\Cn2ccnc2)c2ccc(Cl)cc2Cl)c(Cl)c1,inactive
13,C[C@]12CC[C@@H]3c4ccc(OC(=O)N(CCCl)CCCl)cc4CC[C@H]3[C@@H]1CC[C@@H]2O,inactive
14,CC(=O)OC1(c2ccccc2)CCN(CCc2ccccc2)CC1,inactive
15,CCCCCCCCCCCCCC[P+](CCCCCC)(CCCCCC)CCCCCC (tested in a mixture with another compound),1.95 µM (active)
16,COP(=O)(OC)SCn1c(=O)oc2cc(Cl)cnc21,inactive
17,CC1(c2ccc(Oc3ccccc3)cc2)OC(=O)N(Nc2ccccc2)C1=O (stereo not given),24.7 µM (active)
18,COc1ccc(/C(=C/C(=O)N2CCOCC2)c2ccc(Cl)cc2)cc1OC,inactive
19,O=CC(Br)(Br)Br,21.8 µM (active)
20,ClC1=C(Cl)C2(Cl)C3C(Cl)C(Cl)CC3C1(Cl)C2(Cl)Cl (stereo not given),49 µM (active)

row,Structure (SMILES),Potency
1,Clc1ccc(COC(Cn2ccnc2)c2ccc(Cl)cc2Cl)cc1 (stereo not given),40.7 µM (active) and 38.7 µM (active)
2,CN(C)[C@@H]1C(=O)C(C(N)=O)=C(O)[C@@]2(O)C(=O)C3=C(O)c4c(O)ccc(Cl)c4[C@@](C)(O)[C@H]3C[C@@H]12,inactive
3,COc1cc(N)c(Cl)cc1C(=O)NC1CN2CCC1CC2 (stereo not given),inactive
4,CCCCN(CCCC)C(=S)[S-].CCCCN(CCCC)C(=S)[S-].[Zn+2],inactive
5,Nc1ccccc1C(=O)Oc1ccc2ccccc2c1,inactive
6,CC(C)C1CCC(Cc2ccc(Cl)cc2)C1(O)Cn1cncn1 (stereo not given),38.5 µM (active)
7,Cc1c(Cl)c(=O)oc2cc(OP(=O)(OCCCl)OCCCl)ccc12,inactive
8,BrC(Br)Br,inactive
9,[Hg+2].[I-].[I-],21.9 µM (active)
10,CCOP(=S)(OCC)OC(Cl)C(Cl)(Cl)Cl (stereo not given),inactive
11,ClCc1ccc(Cl)cc1Cl,inactive
12,O=[N+]([O-])c1ccc(Oc2ccc(C(F)(F)F)cc2[N+](=O)[O-])cc1,inactive
13,CCOC(=O)CC(=O)CCl,inactive
14,CCOc1cc(C(C)(C)C)ccc1C1COC(c2c(F)cccc2F)=N1 (stereo not given),inactive
15,CC(=O)C(Cl)(Cl)Cl,10.6 µM (active)
16,CS(=O)(=O)c1ccc(C(=O)C2C(=O)CCCC2=O)c([N+](=O)[O-])c1,inactive
17,CC1CCC(C(C)C)C(OC(=O)c2ccccc2N)C1 (stereo not given),inactive
18,Cn1cc(C2=C(c3cn(C4CCN(Cc5ccccn5)CC4)c4ccccc34)C(=O)NC2=O)c2ccccc21,inactive
19,Clc1ccc(C(c2ccccc2Cl)C(Cl)(Cl)Cl)cc1 (stereo not given),inactive
20,C[C@H]1CC[C@@H]2[C@@H](C)[C@H]3[C@H](C[C@H]4[C@@H]5CC=C6CC(O[C@@H]7O[C@H](CO)[C@H](O)[C@H](O[C@@H]8O[C@H](CO)[C@@H](O)[C@H](O)[C@H]8O)[C@H]7O[C@H]7O[C@@H](C)[C@H](O)[C@@H](O)[C@H]7O)CC[C@]6(C)[C@H]5CC[C@]34C)N2C1 (stereo not given in full),inactive
